Reference: PubChem BioAssay AID1347416 (National Center for Advancing Translational Sciences (NCATS), 2020)
Hit rate of the full screen: of about 4,100 compounds, about 1,600 (39%) were called active. Inconclusive results (about 25%) are left out. Calls follow the shape of the dose curve; as a rule, active = well fitted inhibition curve with a large enough effect; inconclusive = small, poorly fitted or top-dose-only effect; inactive = no such curve, though single readings can be large or run the other way. The list shows a part of the results.

Test: qHTS Validation assay for Inhibitors of Plasmodium falciparum Dd2 growth in vitro; also: nearly all actives have a fitted effect of over 70% in size
Settings: P. falciparum Dd2 in RBCs, SYBR Green growth, 72 h; series mostly up to 28.7 µM; activity change, negative = inhibition: at the top concentration
Summary of the method: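 P. falciparum Dd2-infected red blood cells (2.5% hematocrit, 0.3% parasitemia) grown 72 h at 37 °C under 5% O2 with compounds in a titration, 29 uM to 0.5 nM final. Growth read as SYBR Green-1 fluorescence after ~16 h lysis; artesunate 300 nM as positive control.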
% is scaled to controls: 0 for no effect and ±100 for the full control effect; potency is read from the fitted curve at half-maximal effect.

Potency, active:
CC1=C(CC(=O)c2ccc(Cl)cc2)C(=O)c2ccccc2C1=O 0.211 µM, CCN1CCN(c2ccc(Nc3ccnc4ccccc34)cc2)CC1 1.06 µM, Cc1ccc(Cl)cc1NC(=O)c1cc2ccccc2cc1O 1.5 µM, O=C(Nc1ccc(Cl)cc1)Nc1ccc2c(c1)N1CCN=C1S2 5.31 µM, CCCCCCCc1c(C)nc(N2CCOCC2)[nH]c1=O 5.31 µM, NNC(=O)CN1C(c2cccc(Cl)c2)=Nc2ccc(Br)cc2C1c1ccccc1 (stereo not given) 2.66 µM, CCCCCCCNC(=O)C1(CC2CC(c3cccc(Br)c3)=NO2)CCN(C(=O)c2cc(OCC)c(OCC)c(OCC)c2)CC1 (stereo not given) 10.6 µM, Clc1ccc2c(N3CCCC3)ccnc2c1 3.76 µM, Fc1ccc(N2CCN(Cc3cccn3-c3nnc(N4CCN(C5CCCCC5)CC4)s3)CC2)cc1 11.9 µM, O=C1NC(=NC2CCCC2)C2(CCN(Cc3ccccc3)C2)N1c1cc(F)cc(F)c1 (stereo not given) 7.5 µM, COc1ccc(-c2ccc3ncc(Nc4ccnc(N5CCOCC5)c4)n3n2)cn1 4.85 µM, Cc1nc2ccc(NC(=O)c3cc(S(=O)(=O)N(C)c4ccccc4)ccc3Cl)cc2s1 0.842 µM, CCOc1cccc(CC(=O)Nc2ccc3nc(N4CCCCC4)cc(C)c3c2)c1OCC 6.68 µM, O=C(C[C@@H]1CCNC[C@@H]1Cc1cc(CSc2ccccc2)on1)N1CCN(c2ccccc2)CC1 8.41 µM, CCCCCNc1nc2sc3c(c2c(=O)n1-c1cccc(Cl)c1)CCN(C)C3 7.5 µM, O=c1[nH]c(N2CCOCC2)nc2c1CCN(Cc1ccc(Cl)cc1F)CC2 3.35 µM, COc1cccc(CN2C(=O)OC3(CCN(Cc4ccccc4OC)CC3)C2(C)c2cccnc2)c1 (stereo not given) 4.73 µM, CCN(CC)CCC(c1ccc(OC)cc1)c1c(O)cc(OC)cc1OC (stereo not given) 6.68 µM, Cc1cccc(OCCSc2nc3ccc(NC(=O)c4cccs4)cc3s2)c1 9.44 µM, CCOc1ccc(CCNC(=O)Nc2ccccc2)cc1OCC 5.31 µM, CCOC(=O)c1ccc(Nc2nc(N)c3cc(OC)c(OC)cc3n2)cc1 1.88 µM, Cc1ccc(NC(=O)CCS(=O)(=O)c2cc(Br)cc3c2N(C(=O)C2CC2)CC3)cc1 2.37 µM, O=C(Nc1ccc2c(N3CCOCC3)ncnc2c1)c1cccc(Cl)c1 4.73 µM, CCOCCCNc1nc2cc(OC)c(OC)cc2c2nc(-c3ccccc3)nn12 0.211 µM, O[C@]1(c2ccccc2)CCN(Cc2ccco2)C[C@H]1N1CCCC1 8.41 µM, Cc1noc(C)c1-c1cc2cc(CN(C)C)oc2c(NCc2cccnc2)n1 1.22 µM, Cc1ccccc1Nc1cc(C)c2c(O)cccc2n1 5.31 µM, COc1ccc(-c2nc3sc(CCNC(=O)c4ccc(C(C)(C)C)cc4)c(C)n3n2)cc1 2.11 µM, Cc1cccc(C)c1-n1ncc(C(=O)NCCCN2CCC(C)CC2)c1C1CCN(C(=O)OC(C)(C)C)CC1 15 µM, Cc1cccc(N(C)c2nc3ccccc3c3nnc(C)n23)c1 1.06 µM

Activity change, negative = inhibition, inactive:
CCCC(=O)N=C1SC2CS(=O)(=O)CC2N1c1ccc(CC)cc1 (stereo not given) 36.5%, Cc1cccc(OCC(=O)NC2CCN(C(=O)c3cc4c(=O)[nH]c(C)cn4n3)CC2)c1 -0.762%, Cc1noc(CN(C)C(=O)C2C3C(=O)N(Cc4ccc(C)c(C)c4)C[C@@]34C=C[C@@H]2O4)n1 (stereo not given in full) 30%, Cc1ccc(N(CC(=O)Nc2cccc(Cl)c2)S(=O)(=O)c2cccs2)cc1 29.6%, C=CCN(Cc1ccccc1OCC)C(=O)c1ccc(N(C)S(C)(=O)=O)cc1 4.22%, Cc1ccc(Cn2nnc(C(=O)Nc3ccc(F)c(F)c3)c2N)cc1 6.12%, Cc1cccc(CNC(=O)Cn2nc(C)c3nn(-c4ccc(Cl)cc4)c(C)c3c2=O)c1 33.4%, CC(C)(C)NC(=S)Nc1ccc(Nc2ccccc2)cc1 -11.7%, CNC(=O)c1cnc2c(c1)N(C(=O)Cc1ccc(C(C)C)cc1)CCC2 23.4% [at 43.1 µM], Cc1nc(N2CCCC3(CN(C)C(=O)O3)C2)cc(-n2cccn2)n1 (stereo not given) 31.3%, Cc1cc(=O)n(CC(=O)NCc2ccccc2Br)c(N(C)Cc2ccccc2)n1 -29.8%, N=c1ccn(Cc2c(Cl)cccc2Cl)cc1 -15.6%, Cc1nnc2n1CCC(N(C)S(=O)(=O)c1cn(C)cn1)CC2 (stereo not given) 10.2%, CC(C)c1ccccc1NC(=O)CSc1nnc(COc2ccccc2Cl)o1 38.9%, CCN(C(=O)Cn1nc2c3cc(F)ccc3n(Cc3cccc(C)c3)cc-2c1=O)c1cccc(C)c1 43.5%, O=C(Nc1cccc(C(F)(F)F)c1)O[C@@H]1CO[C@H]2[C@@H]1OC[C@@H]2NS(=O)(=O)c1cccs1 12.6%, Cc1ccc(CN2CCc3nc(C(=O)Nc4cccnc4)oc3CC2)o1 -11.7% [at 43.1 µM], Cc1ccc(-c2onc3ccc(C(=O)O)cc23)cc1 19.2%, O=C([C@@H]1C[C@H](Oc2ccccc2)CN1C(=O)c1cc2ccccc2[nH]1)N1CCCC1 -12.6%, CN1C(=O)c2cncnc2OCC1CNC(=O)Cc1cccs1 (stereo not given) 1.04% [at 43.1 µM], CSc1nnc2c3c4c(sc3c(=O)n(-c3ccccc3)n12)CC(C)(C)OC4 1.3%, O=c1n(-c2ccc(Cl)cc2)nc2n1CCN(Cc1cccc3ccccc13)C2 33.4%, CCn1cc(S(=O)(=O)N2CCCOCCNC(=O)[C@@H]3CCC[C@@H]32)cn1 1.04%, O=C(Cc1ccccc1)N1CCCC2(CC(c3ccccn3)=NO2)C1 (stereo not given) 39%, O=C(CC1CCCN(c2cnn(CC3CC3)c(=O)c2)C1)N1CCN(c2ccccn2)CC1 (stereo not given) -17.6%, CN(Cc1cccn1C)C(=O)C1CC1 50.1% [at 57.5 µM], CCn1c(=N)n(CC(O)c2cccs2)c2ccccc21 (stereo not given) -26.2%, COc1cc(SC)ccc1C(=O)N[C@H]1CCN2C(=O)N(c3ccc(Cl)cc3)C(=O)[C@@H]2C1 -1.61%, COc1ccc(C(=O)N[C@@H]2CCC[C@@H]2C(=O)NCc2ccc(C)o2)cn1 -6.41%, CCOc1ccc(C(=O)Nc2cc(C)on2)cc1 -10.9%
